In PubChem BioAssay:
Where “and” joins values, the source holds several entries; their conditions need not be identical. Equal entries are not always repeated. Calls of active or inactive are those of the source.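 The calls were made as follows, unless noted: active = at least 20% inhibition of 6-phosphogluconate dehydrogenase activity; inactive = the rest.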

Experiments:
[1] = molecular target: 6-phosphogluconate dehydrogenase, decarboxylating (Homo sapiens) (UniProt P52209); assay: inhibition of human phosphogluconate dehydrogenase – biochemical, recombinant enzyme, NADPH absorbance, primary screen (AID 1159550); conditions: recombinant 6PGD, NADPH absorbance 341 nm; at 10 µM; stronger effect = higher value
Chain of 6-phosphogluconate dehydrogenase, decarboxylating (Homo sapiens) (P52209 whole entry, looked up): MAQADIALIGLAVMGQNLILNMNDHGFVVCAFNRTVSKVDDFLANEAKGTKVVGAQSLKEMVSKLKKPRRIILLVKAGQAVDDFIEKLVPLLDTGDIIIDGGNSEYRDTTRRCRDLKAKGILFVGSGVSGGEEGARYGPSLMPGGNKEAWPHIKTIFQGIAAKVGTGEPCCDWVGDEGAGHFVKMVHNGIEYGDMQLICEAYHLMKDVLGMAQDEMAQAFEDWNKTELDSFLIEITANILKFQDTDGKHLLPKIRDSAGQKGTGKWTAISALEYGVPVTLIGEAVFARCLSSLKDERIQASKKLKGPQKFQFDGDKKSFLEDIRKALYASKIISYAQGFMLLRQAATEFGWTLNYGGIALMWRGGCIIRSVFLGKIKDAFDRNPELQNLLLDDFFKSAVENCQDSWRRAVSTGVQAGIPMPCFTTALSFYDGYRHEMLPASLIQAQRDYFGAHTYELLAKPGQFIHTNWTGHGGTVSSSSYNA

[2] = viability loss with induced miR-34 in A549 – imaging, A549 dox-inducible miR-34, nuclei and caspase counts, primary screen (AID 1347080;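 active = compounds whose cell count with miR-34 switched on is under 0.7 times the count with it off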); conditions: A549 miR-34 inducible, Hoechst nuclei count, 48 h
[3] = MELAS cybrid and Rieske KO viability enhancers – cell-based, MELAS cybrids, Rieske KO mouse fibroblasts, CellTiter-Glo, primary screen (AID 1508586;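 active = mean z-score across replicates of 1.96 or higher in either the MELAS or the Rieske mutant cell line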;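 also: z relative to plate mean and SD of compound and empty wells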); conditions: low glucose
[4] = molecular target: Mitogen-activated protein kinase 7 (Homo sapiens) (UniProt Q13164); assay: Gal4-ERK5 driven luciferase induction – cell-based, HTS, primary screen (AID 1508626;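 active = luciferase signal above three times the same-plate solvent-only control wells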;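 also: luciferase driven by Gal4-ERK5 fusion binding five Gal4 sites before minimal TATA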); conditions: HeLa Gal4-ERK5 transactivation, 18 h, at 5 µM, stronger effect = higher value
Chain of Mitogen-activated protein kinase 7 (Homo sapiens) (Q13164 whole entry, looked up, the tested form may be a part): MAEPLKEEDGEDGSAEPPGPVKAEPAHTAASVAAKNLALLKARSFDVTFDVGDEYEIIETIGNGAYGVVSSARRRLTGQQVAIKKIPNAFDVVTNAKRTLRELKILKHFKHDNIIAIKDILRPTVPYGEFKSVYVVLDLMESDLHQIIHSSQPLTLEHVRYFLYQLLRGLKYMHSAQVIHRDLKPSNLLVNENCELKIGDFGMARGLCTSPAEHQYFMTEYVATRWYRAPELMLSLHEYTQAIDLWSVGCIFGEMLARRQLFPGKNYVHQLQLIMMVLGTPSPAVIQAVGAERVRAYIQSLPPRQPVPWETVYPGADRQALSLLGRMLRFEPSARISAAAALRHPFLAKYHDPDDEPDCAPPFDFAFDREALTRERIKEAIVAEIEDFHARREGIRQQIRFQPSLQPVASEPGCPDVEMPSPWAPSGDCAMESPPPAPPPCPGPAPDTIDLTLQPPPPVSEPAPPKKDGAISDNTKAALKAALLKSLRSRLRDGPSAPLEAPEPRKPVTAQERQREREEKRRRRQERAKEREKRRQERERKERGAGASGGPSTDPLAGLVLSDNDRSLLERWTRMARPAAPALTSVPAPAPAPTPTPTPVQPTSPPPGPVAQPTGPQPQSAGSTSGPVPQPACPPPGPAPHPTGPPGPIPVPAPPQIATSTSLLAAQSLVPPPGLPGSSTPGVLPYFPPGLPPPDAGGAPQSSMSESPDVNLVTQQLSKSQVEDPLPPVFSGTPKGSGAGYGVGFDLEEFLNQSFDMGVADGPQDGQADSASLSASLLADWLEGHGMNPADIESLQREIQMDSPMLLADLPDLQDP

[5] = galactose survival enhancers in mitochondrial complex I cybrids – cell-based, galactose medium, ATP luminescence, primary screen (AID 1645843;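 active = z-score of at least 1.8 in each of two replicates, scored against plate mean and spread of sample wells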;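 also: positive z means more ATP and so rescue of galactose-driven cybrid death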); conditions: complex I mutant cybrid cells, 72 h, stronger effect = higher value

**Q.** With `C#CCCCCCCCCCCCC(=O)CC(O)COC(C)=O` (centres undefined) as the compound, how does the inhibition [1] read?
**A.** -5.7% (inactive)

**Q.** Which inhibition [1] does the source give for `CCCC(=O)OC1(C(=O)CO)CCC2C3CCC4=CC(=O)CCC4(C)C3C(O)CC21C` (centres undefined) here?
**A.** -0.0758% (inactive)

**Q.** Which inhibition [1] does the source give for `CC1(C)Oc2ccc3ccc(=O)oc3c2C[C@H]1O` here?
**A.** 1.49% (inactive)

**Q.** With `Cc1cc(=O)c2c(O)c(C)c(O)cc2o1` as the compound, how does the inhibition [1] read?
**A.** 15% (inactive)

**Q.** For `CC1(C)CCC2(C(=O)O)C(O)CC3(C)C(=CCC4C5(C)CCC(O)C(C)(C)C5CCC43C)C2C1` (centres undefined), which inhibition [1] is on record?
**A.** -10.1% (inactive)

**Q.** Which inhibition [1] does the source give for `COc1ccc(-c2cc(=O)c3ccc(OC)cc3o2)cc1` here?
**A.** -4.22% (inactive)

**Q.** With `CC[C@H](C(=O)[C@@H](C)[C@@H](O)[C@H](C)[C@@H]1O[C@@H]([C@@H](CC)C(=O)O)[C@@H](C)C[C@@H]1C)[C@H]1O[C@]2(C=C[C@@H](O)[C@]3(CC[C@@](C)([C@H]4CC[C@](O)(CC)[C@H](C)O4)O3)O2)[C@H](C)C[C@@H]1C` as the compound, how does the inhibition [1] read?
**A.** -15.5% (inactive)

**Q.** With `COC(=O)c1c(Cl)c(Cl)c(C(=O)OC)c(Cl)c1Cl` as the compound, how does the inhibition [1] read?
**A.** -11.1% (inactive)

**Q.** For `N[C@@H](C=O)[C@@H](O)[C@H](O)[C@H](O)CO`, which inhibition [1] is on record?
**A.** -0.658% (inactive)

**Q.** With `O=c1c(O)cccc2c([C@H]3Oc4cc(O)cc(O)c4C[C@H]3O)cc(O)c(O)c12` as the compound, how does the inhibition [1] read?
**A.** 3.21% (inactive)

**Q.** With `CC(C)CCCC(C)C1CCC2C3CC(=O)[C@H]4CC(O)CCC4(C)C3CCC12C` (some centres undefined) as the compound, how does the inhibition [1] read?
**A.** -4.09% (inactive)

**Q.** With `CC(C)C1COc2cc3oc(=O)ccc3cc2O1` (centres undefined) as the compound, how does the inhibition [1] read?
**A.** 3.83% (inactive)

**Q.** With `CC(=O)O[C@H]1C[C@@H](OC(C)=O)C(C)(C)[C@@H]2C[C@@H](O)[C@@]3(C)[C@H](CC[C@]4(C)[C@@H](c5ccoc5)OC(=O)[C@H]5O[C@@]534)[C@@]12C` as the compound, how does the inhibition [1] read?
**A.** 13.5% (inactive)

**Q.** Which inhibition [1] does the source give for `Nc1nc2ncc(C(=O)O)nc2c(=O)[nH]1` here?
**A.** 13.3% (inactive)

**Q.** Which inhibition [1] does the source give for `CC(=O)OC1CCC2(C)C(=CCC3C2CCC2(C)C(C(C)CCCC(C)C)CCC32)C1` (centres undefined) here?
**A.** 13.3% (inactive)

**Q.** For `CC1CCC(C(C)C)C(O)C1` (centres undefined), which inhibition [1] is on record?
**A.** -10.6% (inactive)

**Q.** For `COc1cc2c(cc1OC)[C@H]1Cc3ccc(OC)c(OC)c3CN1CC2`, which inhibition [1] is on record?
**A.** 6.86% (inactive)

**Q.** For `COc1cc(OC)c2oc(-c3ccc(OC)c(OC)c3)c(O)c(=O)c2c1`, which inhibition [1] is on record?
**A.** -1.17% (inactive)

**Q.** Which inhibition [1] does the source give for `C=CC(C)(CCC1C(=C)CC(OC(C)=O)C2C(C)(C)CCCC12C)OC(C)=O` (centres undefined) here?
**A.** 11.4% (inactive)

**Q.** Which inhibition [1] does the source give for `COc1ccccc1-c1cc(=O)c2cccc(OC)c2o1` here?
**A.** 4.44% (inactive)

**Q.** For `C=CC(C)(O)CCC=C(C)C` (centres undefined), which inhibition [1] is on record?
**A.** -3.42% (inactive)

**Q.** With `CC(C)/C(O)=C1/C(=O)O[C@@H](c2ccoc2)[C@]2(C)C(O)[C@@H](O)[C@@]34OC5(C)OC67CC(C)(C(O)[C@]6(O)[C@@H](O)[C@]3(O5)C12)[C@H](CC(=O)O)[C@]74C` (some centres undefined) as the compound, how does the inhibition [1] read?
**A.** 16.8% (inactive)

**Q.** Which inhibition [1] does the source give for `CC(=O)OC1CCC2(C)C(CC(OC(C)=O)C3(C)C2CCC2(C)C(c4ccoc4)OC(=O)C4OC423)C1(C)C` (centres undefined) here?
**A.** -7.87% (inactive)

**Q.** Which inhibition [1] does the source give for `CC(C)=CCC[C@@H](C)[C@H]1CC[C@@]2(C)C3=C(CC[C@]12C)[C@@]1(C)CC[C@H](O)C(C)(C)[C@@H]1CC3` here?
**A.** 14.5% (inactive)

**Q.** For `O=C(Oc1cc(OC(=O)c2ccccc2)c2c(c1)O[C@H](c1ccc(OC(=O)c3ccccc3)c(OC(=O)c3ccccc3)c1)[C@@H](OC(=O)c1ccccc1)C2)c1ccccc1`, which inhibition [1] is on record?
**A.** -9.47% (inactive)

**Q.** With `CC(=O)Oc1ccc2c(c1C(C)C)CCC1C(C)(C)CCCC21C` (centres undefined) as the compound, how does the inhibition [1] read?
**A.** 2.45% (inactive)

**Q.** For `CCC(C)C(N)C1=NC(C(=O)NC(CC(C)C)C(=O)NC(CCC(=O)O)C(=O)NC(C(=O)NC2CCCCNC(=O)C(CC(N)=O)NC(=O)C(CC(=O)O)NC(=O)C(Cc3cnc[nH]3)NC(=O)C(Cc3ccccc3)NC(=O)C(C(C)CC)NC(=O)C(CCCN)NC2=O)C(C)CC)CS1` (centres undefined), which inhibition [1] is on record?
**A.** -5.55% (inactive)

**Q.** For `COc1cc2c(cc1O)[C@@H](Cc1ccc(O)cc1)[N+](C)(C)CC2`, which inhibition [1] is on record?
**A.** 16.9% (inactive)

**Q.** With `CC(=O)OC1C=C(C)C(COc2ccc3ccc(=O)oc3c2)C2(C)CCC(O)C(C)(C)C12` (centres undefined) as the compound, how does the inhibition [1] read?
**A.** 9.19% (inactive)

**Q.** With `O=C(O)C(O)C(O)C(=O)O` (centres undefined) as the compound, how does the inhibition [1] read?
**A.** 6.59% (inactive)

**Q.** Which inhibition [1] does the source give for `COc1ccc2c(c1)OC/C(=C/c1ccc(O)c(O)c1)C2=O` here?
**A.** 2.37% (inactive)

**Q.** With `Oc1ccc2c(c1)OC[C@H]1c3cc4c(cc3O[C@@H]21)OCO4` as the compound, how does the inhibition [1] read?
**A.** -3% (inactive)

**Q.** Which inhibition [1] does the source give for `CC(=O)O[C@H]1CC[C@]2(C)[C@H]3C(=O)C=C4[C@@H]5[C@@H](C)[C@H](C)CC[C@]5(C(=O)O)CC[C@@]4(C)[C@]3(C)CC[C@H]2C1(C)C` here?
**A.** 4.87% (inactive)

**Q.** Which inhibition [1] does the source give for `O=C1C=CC2=C3c4cc(O)c(O)cc4CC3(O)COC2=C1` (centres undefined) here?
**A.** 4.16% (inactive)

**Q.** With `Cc1ccc(C(C)C)c(O)c1C(=O)O` as the compound, how does the inhibition [1] read?
**A.** 7.11% (inactive)

**Q.** Which inhibition [1] does the source give for `CC(C)C(N)C(=O)NC(Cc1c[nH]c2ccccc12)C(=O)O` (centres undefined) here?
**A.** 4.18% (inactive)

**Q.** Which inhibition [1] does the source give for `CC1(C)C=CC(=O)[C@]2(C)[C@H]3CC[C@@]4(C)[C@H](c5ccoc5)OC(=O)[C@H]5O[C@]54[C@]3(C)C(=O)C[C@@H]12` here?
**A.** -8.35% (inactive)

**Q.** Which inhibition [1] does the source give for `C[C@@H]1[C@H]2[C@H](O[C@@H]3O[C@H](CO)[C@@H](O)[C@H](O)[C@H]3O)OC=C(C(=O)O)[C@H]2C[C@@H]1O` here?
**A.** 16.7% (inactive)

**Q.** For `CC[C@H](C(=O)[C@@H](C)[C@@H](O)[C@H](C)[C@@H]1O[C@@H]([C@@H](CC)C(=O)O)CC[C@@H]1C)[C@H]1O[C@]2(C=C[C@@H](O)[C@]3(CC[C@@](C)([C@H]4CC[C@](O)(CC)[C@H](C)O4)O3)O2)[C@H](C)C[C@@H]1C`, which inhibition [1] is on record?
**A.** 2.61% (inactive)

**Q.** For `COC(=O)[C@H](O)[C@H]1C(C)(C)C(=O)[C@@H]2C[C@]3(O)[C@@H]4CC(=O)O[C@@H](c5ccoc5)[C@]4(C)CC[C@@H]3[C@@]1(C)C2=O`, which inhibition [1] is on record?
**A.** 1.04% (inactive)

**Q.** Which inhibition [1] does the source give for `O=c1ccc2ccc(O)c(O)c2o1` here?
**A.** 2.02% (inactive)

**Q.** What about the fold change ([2]; stronger effect = lower value, cell number ratio, induced over uninduced) of the same compound?
**A.** 0.898 (inactive) and 0.94 (inactive)

**Q.** And the fold change ([2]; measured here: relative caspase fold change +Dox/-Dox)?
**A.** 1.4 and 0.597

**Q.** And the cell count ([2]; measured here: total cells with miR-34 induction, stronger effect = lower value)?
**A.** 7930 and 10100

**Q.** What about the cell count ([2]; measured here: total cells without miR-34 induction) of the same compound?
**A.** 8840 and 10800

**Q.** What about the z-score ([3]; MELAS cybrid survival, CellTiter-Glo 48 h, stronger effect = higher value) of the same compound?
**A.** -0.407 (inactive)

**Q.** And the z-score ([3]; Rieske KO mouse fibroblast survival, CellTiter-Glo 72 h)?
**A.** 0.783

**Q.** And the luciferase signal [4]?
**A.** 64 AU (inactive)

**Q.** And the z-score [5]?
**A.** -0.93 (inactive)
